Here are results for 17 compounds from PubChem BioAssay.

Experiment [1] deals with XIP peptide (Xip251-270) binding. Put plainly: small-molecule binders of XIP peptide, primary screen, biochemical, small-molecule microarray, fluorescence 635/667 nm, 0.1 µg/mL protein (AID 1182). Conditions: fluorescent protein binding, 635 nm, higher = more signal, called active from +8 up or from −8 down.
The next experiment relates to XIP peptide (Xip251-270). Put plainly: small-molecule binders of XIP peptide, primary screen, biochemical, small-molecule microarray, fluorescence 635/667 nm, 0.5 µg/mL protein (AID 1183). The conditions noted are these: small-molecule microarray binding, fluorescence 635 nm; higher = more signal.
Experiment [2] in a line: Plasmodium falciparum growth inhibition, primary screen, strain 3D7, DAPI fluorescence, 100 nL (AID 1184).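 Note: parasites grown inside human red blood cells in medium with human serum.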 The conditions noted are these: P. falciparum 3D7 growth, 3 d, higher = more signal.
Experiment [3] concerns the target Homeobox protein Hox-A13 (Mus musculus) (UniProt Q62424). Put plainly: inhibitors of HoxA13-DNA binding, primary screen, biochemical, fluorescence polarization, labeled oligonucleotide (AID 1185). The conditions noted are these: 15 min, higher = more signal, called active from +8 up or from −8 down. (In general: Fluorescence polarisation rises when a labelled molecule tumbles more slowly, as on binding a larger partner.)

Experiment [4] is described as follows: inhibitors of hydroxyurea-induced Chk1 phosphorylation, primary screen, imaging, HeLa, phospho-Chk1 antibody, percent positive cells (AID 1186). Conditions: hydroxyurea-induced phospho-Chk1 immunofluorescence imaging, higher = more signal.
The nature of experiment [5]: inhibitors of hydroxyurea-induced Chk1 phosphorylation, primary screen, imaging, HeLa, phospho-Chk1 nuclear intensity (AID 1187). The conditions noted are these: hydroxyurea-induced phospho-Chk1 immunofluorescence imaging, higher = more signal.

The source made the active and inactive calls. Unless noted, the rule behind the calls is not given here.

Sequence of Homeobox protein Hox-A13 (Mus musculus) (Q62424 whole entry, looked up): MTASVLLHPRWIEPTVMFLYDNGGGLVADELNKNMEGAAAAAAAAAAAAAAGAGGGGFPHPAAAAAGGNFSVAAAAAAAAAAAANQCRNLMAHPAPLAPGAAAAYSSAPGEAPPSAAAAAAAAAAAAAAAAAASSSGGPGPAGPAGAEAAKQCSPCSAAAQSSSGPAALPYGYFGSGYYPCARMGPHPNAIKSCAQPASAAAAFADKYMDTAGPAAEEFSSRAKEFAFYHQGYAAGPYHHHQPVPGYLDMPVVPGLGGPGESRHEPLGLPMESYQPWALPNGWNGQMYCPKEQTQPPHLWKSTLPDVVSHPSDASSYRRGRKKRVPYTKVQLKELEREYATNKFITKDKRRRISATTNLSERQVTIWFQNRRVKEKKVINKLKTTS

`COc1ccc([Si](C)(C)[C@H]2[C@H](CCn3cc([C@H](O)c4ccccc4)nn3)O[C@@]3(C(=O)N(Cc4ccc(N5C(=O)c6cccc7cccc5c67)cc4)c4ccccc43)[C@@H]2C)cc1`: the composite z-score in experiment [1] is 0.784 (inactive); in the experiment on XIP peptide (Xip251-270), 0.199. Moreover, the z-score is -1.59 in experiment [2], -0.717 (inactive) in experiment [3], -0.283 (inactive) in experiment [4] and -0.162 (inactive) in experiment [5].
With `CC(C)(C)N1CC=CC23O[C@@H]4C=CCCOC(=O)C4[C@H]2C(=O)N(CCO)[C@@H]3C1=O` (some centres not stated), the composite z-score in experiment [1] was -0.692 (inactive); in the experiment with XIP peptide (Xip251-270), -0.421. The z-score was -0.175 in experiment [2], -4.92 (inactive) in experiment [3], 0.0024 (inactive) in experiment [4] and -0.528 (inactive) in experiment [5].
With `CCOC(=O)C1CCCCN1` (configuration not stated), the results for the composite z-score (in experiment [1]; in the experiment with XIP peptide (Xip251-270)) were -0.679 (inactive) and -0.0839, respectively. Besides, the z-score in experiment [2] was 1.57; in experiment [3], 0.65 (inactive); in experiment [4], 0.0889 (inactive); in experiment [5], 0.0121 (inactive).
For the compound `CCCCN1CC=CC23O[C@@H]4/C=C\CCC(C)OC(=O)C4[C@H]2C(=O)N(C(CO)C(C)C)[C@@H]3C1=O` (some centres not stated), the composite z-score was 0.743 (inactive) in experiment [1] and 0.844 in the experiment on XIP peptide (Xip251-270). The z-score in experiment [2] is -0.36; in experiment [3] it was -5.09 (inactive); in experiment [4] it was -0.428 (inactive); in experiment [5], -0.543 (inactive).
`COC(=O)c1c2oc(c1C(=O)OC)C(=O)N(C)Cc1cn(nn1)C[C@H](Cc1ccccc1)NC(=O)N[C@H](CO)CC2`: the composite z-score in experiment [1] was 0.15 (inactive); in the experiment with XIP peptide (Xip251-270) it was -0.374. Besides, the z-score in experiment [2] is -0.38; in experiment [3], -1.66 (inactive); in experiment [4] it was 0.453 (inactive); in experiment [5], 0.723 (inactive).
Regarding `Cc1ccc(S[C@]2(C(=O)NCC(F)(F)F)CC(=O)N(Cc3ccccc3)[C@@H]2c2ccc(CO)cc2I)cc1`, the composite z-score was -0.0862 (inactive) in experiment [1] and 0.442 in the experiment on XIP peptide (Xip251-270). In addition, the z-score in experiment [2] is 0.15; in experiment [3], -3.68 (inactive); in experiment [4], 0.475 (inactive); in experiment [5] it was 0.554 (inactive).
Consider `CO[C@]12C=C(Br)[C@@H](C[C@@H]1c1cccc(C)c1)[C@@]1(CO1)C2=O`, for which the figures for the composite z-score (in experiment [1]; with XIP peptide (Xip251-270)) were 0.177 (inactive) and 0.179, respectively. The z-score is 0.267 in experiment [2], -1.7 (inactive) in experiment [3], -0.545 (inactive) in experiment [4] and -0.28 (inactive) in experiment [5].
Consider `CCC(CC)C(O)C1C=CC2C(=O)N(c3ccccc3)C(=O)C2N1Nc1ccc(C(C)C)cc1` (configuration not stated), for which the composite z-score in experiment [1] was 0.0969 (inactive); in the experiment with XIP peptide (Xip251-270), 0.586. In addition, the z-score in experiment [2] was -0.615; in experiment [3], -3.2 (inactive); in experiment [4] it was -0.681 (inactive); in experiment [5] it was -0.765 (inactive).
Regarding `CN(C)c1ccc(C(O)C2C=CC3C(=O)N(c4ccccc4)C(=O)C3N2Nc2ccc([N+](=O)[O-])cc2)cc1` (configuration not stated), the composite z-score in experiment [1] was -0.0383 (inactive); in the experiment with XIP peptide (Xip251-270) it was 0.648. Moreover, the z-score in experiment [2] is -0.704; in experiment [3] it was -5.57 (inactive); in experiment [4] it was 0.55 (inactive); in experiment [5], -0.576 (inactive).
As for `Cc1cc(C)c(C(O)C2C=CC3C(=O)NC(=O)C3N2Nc2ccc(Cl)cc2Cl)c(C)c1` (configuration not stated), the composite z-score is 0.696 (inactive) in experiment [1] and 0.179 in the experiment on XIP peptide (Xip251-270). In addition, the z-score is 0.17 in experiment [2], -3.47 (inactive) in experiment [3], 0.73 (inactive) in experiment [4] and 0.314 (inactive) in experiment [5].
Consider `Cn1cccc1C(O)C1C=CC2C(=O)NC(=O)C2N1Nc1ccc(Cl)cc1Cl` (configuration not stated), for which the composite z-score in experiment [1] is 0.789 (inactive); in the experiment with XIP peptide (Xip251-270) it was 0.768. For the same compound, the z-score in experiment [2] was -0.152; in experiment [3], -3.92 (inactive); in experiment [4], 0.702 (inactive); in experiment [5], 0.532 (inactive).
For `COC(=O)[C@@]1(Cc2ccc(F)cc2)[C@H]2c3cc(C(=O)N4CCCC4)n(CCc4ccc(O)c(O)c4)c3C[C@H]2CN1C(=O)c1ccccc1`, the composite z-score was 1.19 (inactive) in experiment [1] and -0.892 in the experiment with XIP peptide (Xip251-270). The z-score in experiment [2] is -1.47; in experiment [3] it was -4.67 (inactive); in experiment [4], 0.333 (inactive); in experiment [5], 0.303 (inactive).
As for `CC1CC/C=C\[C@H]2OC34C=CCN(C(C)C)C(=O)[C@H]3N(CCCCCCO)C(=O)[C@@H]4C2C(=O)O1` (some centres not stated), the composite z-score was 0.565 (inactive) in experiment [1] and 0.27 in the experiment on XIP peptide (Xip251-270). In addition, the z-score in experiment [2] was -0.565; in experiment [3], -3.74 (inactive); in experiment [4], -0.108 (inactive); in experiment [5] it was 0.631 (inactive).
Take `O=C(CS)NCCCCCNC(=O)[C@@H]1C[C@@H]2C(=O)N3CCC[C@H]3C(=O)N2[C@@H]1c1cccc(OCCO)c1`: the composite z-score in experiment [1] was 2.29 (inactive); with XIP peptide (Xip251-270), 0.839. For the same compound, the z-score is 1.05 in experiment [2], -3.61 (inactive) in experiment [3], 1.25 (inactive) in experiment [4] and 0.575 (inactive) in experiment [5].
For `C=C(COC)/C(=C/C[C@H](OC(C)=O)c1ccc(OCCO)cc1)c1cc(C(=O)OC)ccc1OC`, the results for the composite z-score (in experiment [1]; with XIP peptide (Xip251-270)) were 0.192 (inactive) and 0.731, respectively. In addition, the z-score in experiment [2] was -2.95; in experiment [3], -4.11 (inactive); in experiment [4] it was -0.285 (inactive); in experiment [5], 0.98 (inactive).
Turning to `CN1C(=O)C2C=CC(C(O)c3ccc(F)cc3)N(Nc3ccccc3)C2C1=O` (configuration not stated), the composite z-score was 0.477 (inactive) in experiment [1] and 0.466 in the experiment on XIP peptide (Xip251-270). Also, the z-score in experiment [2] is -0.102; in experiment [3] it was -2.9 (inactive); in experiment [4], 0.264 (inactive); in experiment [5] it was -0.232 (inactive).
With `CCOC(=O)c1ccc(NC(=O)O[C@H]2[C@H](OC(=O)Nc3ccc4c(c3)OCO4)[C@H](OC(=O)Nc3ccc4c(c3)OCO4)[C@@H](OC)O[C@@H]2CO)cc1`, the composite z-score was 1.4 (inactive) in experiment [1] and 0.863 in the experiment with XIP peptide (Xip251-270). Besides, the z-score was -2.28 in experiment [2], -6.83 (inactive) in experiment [3], -0.306 (inactive) in experiment [4] and 0.101 (inactive) in experiment [5].
